From article PMC5540273 (PLoS ONE, 2017)

Test system: ADCK4
Conditions: concentration: 1 μM, replicates: in singlicate; n = 1
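Note: KINOMEscan kinase panel screen.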

Compound	%Inh [%]
Cc1nc(N(C)[C@H]2CN(C(=O)CC#N)CC[C@H]2C)c2cc[nH]c2n1	0
O=C(Nc1n[nH]c2nc(-c3ccccc3)c(Cl)cc12)C1CC1 [SB-734909]	0
COc1cccc(C2=C(N(C)c3ccccc3)C(=O)NC2=O)c1 [SB-334865]	21
COc1ccc(-c2coc3ccc(-c4nnc(SCc5cccc(C#N)c5)o4)cc23)cc1	0
O=C(NCCNc1ccnc(Nc2ccc(F)cc2)n1)Nc1ccc2c(c1)OCO2 [GSK1379882]	23
CCS(=O)c1ccc(-c2coc3ccc(-c4nnc(C)o4)cc23)cc1 (stereo not drawn)	0
Cc1cccc(-c2nc(Nc3ccc4c(cnn4C)c3)c3ccccc3n2)n1 [GW876731]	4
CCn1c(-c2nonc2N)nc2ccccc21 [SB-693162/GW549034]	0
CCC(=O)c1c(-c2ccccc2)c2cc(Cl)ccc2c(=O)n1Cc1cc(S(C)(=O)=O)n(CC(F)F)n1	0
COc1cc2ncn(-c3cc(OCc4ccncc4Br)c(C(N)=O)s3)c2cc1OC [GW854278]	0
COC(=O)c1c(-c2ccccc2)c2cc(C)ccc2c(=O)n1Cc1ccccc1	0
Cc1nnc(-c2ccc3ncn(-c4ccc(S(C)=O)cc4)c3c2)o1 (stereo not drawn)	0
COC(=O)c1c(-c2ccccc2)c2cc(Br)ccc2c(=O)n1Cc1ccc(S(C)(=O)=O)cc1	8
CCC(=O)c1c(-c2ccccc2)c2cc(Cl)ccc2c(=O)n1Cc1cc(S(C)(=O)=O)n(CC(N)=O)n1	0
COc1cc(Nc2ccnc3ccc(C(F)(F)F)cc23)cc(OC)c1OC [GW577382]	54
Cc1ccccc1COc1cc(-n2cnc3cc(Cl)ccc32)sc1C(N)=O [GW813349]	0
Nc1n[nH]c2ncc(-c3ccccc3)cc12 [SB-517081]	19
CC(C)(C)c1ccc(C(=O)Nc2cn3cc(-c4ccccc4)ccc3n2)cc1	0
FC(F)(F)c1ccc(-c2ncn(CCCN3CCOCC3)c2-c2ccncc2)cc1 [SB-217780]	8
O=C(Nc1n[nH]c2nc(-c3ccccc3)c(Br)cc12)C1CC1 [SB-708998]	1
COC(=O)c1c(-c2ccccc2)c2cc(Br)ccc2c(=O)n1Cc1ccc(NC(=O)CCC(=O)O)cc1	0
